Data as given in PubChem BioAssay (EPA / NIEHS).
The source made the active and inactive calls. The calls were made as follows: active = hit-call score of the fitted dose curve at least 0.9, where 1 is the maximum; inactive = score below 0.9.

read-out: CD69, CD69 (gene 969); assay: BSK_SAg_CD69: BioMAP Diversity Plus: SAg Assay for CD69 Biomarker Activity (AID 2283089); settings: primary human HUVEC with PBMC; actives raise or lower the signal
Description: BSK_SAg is a cell-based, multiplexed-readout assay that uses umbilical vein endothelium and peripheral blood mononuclear cells, a human vascular primary cell co-culture, with measurements taken at 24 hours after chemical dosing in a 96-well plate.BSK_SAg_CD69 is one of 10 assay component(s) measured or calculated from the BSK_SAg assay. It is designed to make measurements of enzyme-linked immunosorbent assay, a form of binding reporter, as detected with fluorescence intensity signals by Enzyme-linked immunosorbent assay technology.Data from the assay component BSK_SAg_CD69 was analyzed into 1 assay endpoint. This assay endpoint, BSK_SAg_CD69, was analyzed with bidirectional fitting relative to DMSO as the negative control and baseline of activity. Using a type of binding reporter, gain or loss-of-signal activity can be used to understand changes in the signaling as they relate to the gene CD69. Furthermore, this assay endpoint can be referred to as a primary readout, because this assay has produced multiple assay endpoints where this one serves a signaling function. To generalize the intended target to other relatable targets, this assay endpoint is annotated to the cytokine intended target family, where the subfamily is inflammatory factor.
The levels of cell surface (or secreted, indicated by the prefix "s") biomarker endpoints were measured by ELISA. Overt cytotoxicity to cells in confluent adherent cultures (all systems other than the BT system) was assessed by measuring total protein levels using sulforhodamine B (SRB) staining in parallel cultures at the time of biomarker measurements, indicated as SRB endpoints. For proliferation assays for adherent cell types, individual cell types are cultured at sub-confluence and relative cell numbers quantified by SRB staining at time points optimized for each system (48 h: 3C and CASM3C systems; 72 h: BT and HDF3CGF systems; 96 h: SAg system). SRB was performed by staining cells with 0.1% SRB after fixation with 10% TCA and reading wells at 560 nm.Viability and proliferation of PBMC (T cells) was quantified by Alamar Blue reduction for the SAg and BT systems. For PBMC viability (referred to as PBMC Cytotoxicity within the assay endpoint names), cells were plated (75,000/well in a 96-well plate) and then chemical samples added for 1 h before addition of activators, SEB and TSST-1 (20 ng/mL final concentration each). Cells were incubated for 90 h. Then, Alamar Blue (20 uL/well) (Invitrogen, Cat DAL1100) was added for 6 h, and the plates were read with a fluorescence microplate reader at 546/580 nm (excitation/emission). For PBMC proliferation, cells were plated and activated as above but incubated for only 16 h prior to addition of Alamar Blue. Plates were read after 6 h.

Row | SMILES | outcome | AC50
1 | OCCO | inactive | 
2 | c1ccc(C[n+]2cccc3ccccc32)cc1 | inactive | 
3 | CCOC(=O)O[C@H](C)OC(=O)c1ccc2c(c1)cc(C(=O)NC1CCN(C(C)C)CC1)n2Cc1cc(-c2ccc(Cl)s2)on1 |  | 6.44 µM (active)
4 | O=c1c(-c2ccc(O)cc2)coc2cc(O)cc(O)c12 |  | 20 µM (active)
5 | Cc1ccc2oc(CN(Cc3ccccc3)C(=O)Nc3c(F)cc(F)cc3F)c(-c3ccc(Cl)cc3)c2c1 | inactive | 
6 | CC1(C)NC(=O)N(c2ccc([N+](=O)[O-])c(C(F)(F)F)c2)C1=O | inactive | 
7 | c1ccc2ccccc2c1 | inactive | 
8 | O=C=NCCCCCCN=C=O | inactive | 
9 | c1ccc2n[nH]nc2c1 | inactive | 
10 | Oc1ccc2ccccc2c1 | inactive | 
11 | O=C1CCC(C2CCCCC2)CC1 | inactive | 
12 | O=C(O)Cn1c(=O)n(Cc2ccc(Br)cc2F)c(=O)c2ccc(Cl)cc21 | inactive | 
13 | O=C(O)c1ccccc1C(=O)OCc1ccccc1 | inactive | 
14 | O=C1c2ccccc2C(=O)N1CCc1noc(-c2ccc(CN3CCCCCC3)s2)n1 | inactive | 
15 | CCCCCCCC[Si](OCC)(OCC)OCC |  | 25.4 µM (active)
16 | Oc1ccccc1 | inactive | 
17 | O=C(Nc1ccc(Cl)cc1)Nc1ccc(Cl)c(Cl)c1 |  | 1.91 µM (active)
18 | Cc1occc1C(=O)Nc1ccc(C(=O)N2CCC(F)(F)/C(=C\C(=O)N3CCC(N4CCCCC4)CC3)c3ccccc32)cc1 | inactive | 
19 | O=C(O)c1ccccc1-n1cc(C(=O)O)c(=O)c2cc(Nc3c(F)cc(F)cc3Cl)c(Cl)cc21 | inactive | 
20 | CN(C)c1ccc(C(=C2C=CC(=[N+](C)C)C=C2)c2ccc(N(C)C)cc2)cc1 |  | 0.582 µM (active)

Row | SMILES | outcome | AC50
21 | OC12N=C(c3ccccc3)SC1Cc1cc(Cl)ccc12 (stereo not given) | inactive | 
22 | CCCCOC(=O)c1ccc(O)cc1 | inactive | 
23 | CCCC(=O)OCCC(C)C | inactive | 
24 | NC(=O)c1nc(-c2cccc(-c3cc(F)ccc3OCC(F)(F)C(F)(F)F)c2)n[nH]1 |  | 26.2 µM (active)
25 | CC(O)CC(C)(C)O (stereo not given) | inactive | 
26 | CCO[Si](CCCNC(N)=O)(OCC)OCC | inactive | 
27 | COc1cc(C(=O)NC2CCN(C)CC2)ccc1Nc1ncc2c(n1)N(C1CCCC1)CC(F)(F)C(=O)N2C |  | 10.8 µM (active)
28 | C[C@]12CC[C@@H]3c4ccc(O)cc4CC[C@H]3[C@@H]1CCC2=O | inactive | 
29 | CCCCCCCCCCCC[N+](C)(C)C |  | 18.1 µM (active)
30 | O=C1O[C@H]([C@@H](O)CO)C(O)=C1O | inactive | 
31 | CC[C@@H]1C[C@H](N(Cc2cc(C(F)(F)F)cc(C(F)(F)F)c2)C(C)=O)c2cc(C(F)(F)F)ccc2N1C(=O)OC(C)C | inactive | 
32 | Cc1ccc(C(C)C)cc1 | inactive | 
33 | Cc1oc2c(NC(=O)c3c(Cl)cccc3Cl)cccc2c1C(C)(C)O |  | 19.2 µM (active)
34 | CN1C(=O)CC[C@H]1c1cccnc1 | inactive | 
35 | CCCCCCCCN(C)CCCCCCCC | inactive | 
36 | CCCCOC(=O)CC(CC(=O)OCCCC)(OC(C)=O)C(=O)OCCCC | inactive | 
37 | Cc1c2ccccc2c(C)c2c1ccc1ccccc12 |  | 20 µM (active)
38 | CC(=O)N1CCN(c2ccc(OC[C@H]3CO[C@](Cn4ccnc4)(c4ccc(Cl)cc4Cl)O3)cc2)CC1 |  | 25.4 µM (active)
39 | CN(C)C(=O)C1(N2CCCCC2)CCN(CC[C@@]2(c3ccc(Cl)c(Cl)c3)CN(C(=O)c3ccccc3)CCO2)CC1 |  | 16.5 µM (active)
40 | Cc1cc(F)ccc1-c1cc(N2CC[C@@H](O)[C@H]2CO)ncc1N(C)C(=O)C(C)(C)c1cc(C(F)(F)F)cc(C(F)(F)F)c1 |  | 10.5 µM (active)
